RmlCD inh mix – RmlC/RmlD inhibition, mixture screen; RmlC/RmlD coupled enzyme inhibition, 384-well mixture HTS; inhibition, % at 5.5 µM; hit rate 0.39% among 110,000; in the data active = inhibition above about 30%, passing the limit was not always enough
YopH PTP inh – inhibitors of Yersinia enterocolitica YopH tyrosine phosphatase; fluorescence Ex485/Em525; hit rate 0.16% among 140,000; inhibition, % (concentration not given with the values); in the data active = inhibition above about 50%
RmlCD artifact – shows fluorescent artifact in RmlC/RmlD assay, dose-response counter-screen | shares compounds with RmlCD inh mix | RmlC/RmlD assay fluorescence artifact counter-screen | calls only | hit rate 96% among 360 | AID 1696; call rule not given here;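 also: compound alone with no enzyme and no substrates present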
Numbers stand for hits; – = inactive; · = no result given; + = active, no number. The list is not random: actives were taken first. Their share in the collection is about 0.44%.

SMILES	RmlCD inh mix	YopH PTP inh	RmlCD artifact
N#Cc1cnn2c(-c3ccccc3)ccnc12	–	–	·
Cc1cc(OCC(=O)N(C)C)c2c(-c3ccccc3)cc(=O)oc2c1	–	–	·
CCCCCCc1cc2cc(-c3nnc(-c4ccccc4OC)o3)c(=O)oc2cc1O	181.3	–	+
O=C1c2cnc3nc(SCc4ccc(Cl)cc4)nn3c2CC2c3ccccc3CCN12 (centres undefined)	–	–	·
CCCCCn1c(=NC(C)=O)c(C#N)cc2c(=O)n3ccccc3nc21	·	–	·
O=C(COC(=O)c1ccccc1Cl)NC(=O)NCc1ccccc1	·	–	·
CCOc1ccc(N2C(=O)C3C(c4ccccc4F)NN(C(=O)c4ccc(C)cc4)C3C2=O)cc1 (centres undefined)	·	–	·
CC[C@@H](NS(=O)(=O)c1ccc(C)cc1)C(=O)Oc1ccc2c3c(c(=O)oc2c1)CCC3	·	–	+
CCCCCCC(=O)N1C/C=C\C(c2ccc(OC)cc2)N(Cc2ccc(F)cc2)C(=O)[C@H]1Cc1ccccc1 (some centres undefined)	–	·	·
COc1ccc(/C=N/NC(=O)CCc2c(C)n[nH]c2C)cc1O	–	–	·
C=CCOC(=O)C1=C[C@H](C2CC2)[C@@H](CCCO)[C@H](OCC)O1	–	·	·
COC(=O)c1cc(-c2c(C)oc3cc(OC(C)C)ccc3c2=O)c(C)o1	–	–	·
CCOCC(=O)Nc1cc(-c2cn3cccnc3n2)ccc1C	107.3	–	+
CCOC(=O)c1ccc(-c2ccc(C3Nc4ccccc4C(=O)N3O)o2)cc1 (centres undefined)	·	–	·
C=CCn1c(=N)c(C#N)cc2c(=O)n3ccccc3nc21	–	–	·
COc1cccc(/C=N/NC(=O)CC2C(=O)NN=C2C)c1OC (centres undefined)	–	–	·
COc1ccc2c(c1OC)C(=O)N1N=C(c3ccc(O)cc3)CC21 (centres undefined)	–	–	·
COC(=O)C/C=C/[C@@H](C)[C@@H](/C=N/OCC[C@@H]1C=C[C@H](OC(C)=O)[C@@H](COC(C)=O)O1)NS(=O)(=O)c1ccc(C)cc1	·	–	·
O=S(=O)(c1ccccc1)c1nc(-c2cccs2)oc1NCC1CCCO1 (centres undefined)	–	–	·
COc1cccc(/C=N/n2nnc3c(cnn3-c3ccccc3)c2=O)c1	·	–	·
CC(=O)Nc1nc2nc(-c3ccccc3)cc(-c3ccccc3)n2n1	–	–	·
CCOC(=O)N1CCN(C(=O)c2ccc3nc4ccc(Cl)cc4c(=O)n3c2)CC1	48.2	–	+
CS(=O)(=O)c1ccc(CNC(=O)C2(C(F)(F)F)C/C(=C\Cc3ccccc3)CCCO2)cc1 (centres undefined)	–	·	·
Cn1c(/C=N/n2cnnc2)nc2ccccc21	44.5	–	+
COc1ccc(NC(=O)c2oc3ccccc3c2NC(=O)COc2ccccc2OC)c(OC)c1	104	–	+
SMILES	RmlCD inh mix	YopH PTP inh	RmlCD artifact
O=C(O)CCCN=CC1=C(O)C(C(=O)c2ccccc2)CCC1=O (centres undefined)	–	–	·
CCN(CC)S(=O)(=O)c1ccc(N2CCOCC2)c(NS(=O)(=O)c2cc(C(C)(C)C)ccc2C)c1	·	–	·
COc1ccccc1-c1coc2c(CN3CCN(C)CC3)c(O)ccc2c1=O	–	–	·
CCCCOC(=O)N/N=C/C=C/c1ccccc1	·	–	·
N#Cc1nc(-c2cccs2)oc1NCC1CCCO1 (centres undefined)	107.4	–	+
CCc1nnc(NC(=O)CSc2nc3c(cc2C#N)CCCC3)s1	37	–	·
Cc1ccc(C)c(NC(=O)CN(C)C(=O)COc2ncnc3sccc23)c1	·	–	·
CCN(C)c1ccc(/C=N\n2nnnc2N)cc1	71	–	·
O=C(CSc1nc(C2CC2)nc2ccccc12)N1c2ccccc2Sc2ccc(C(F)(F)F)cc21	–	–	·
COc1ccc([N+](=O)[O-])cc1NC(=O)c1ccc(N(Cc2ccccc2Cl)S(C)(=O)=O)cc1	·	–	·
CC1=C(C(=O)OCc2ccccc2)C(c2ccc3c(c2)OCO3)NC(=O)N1CCCC(=O)O (centres undefined)	–	·	·
COc1ccc(-c2nc(C#N)c(N3CCC(C(N)=O)CC3)o2)cc1	50	90	+
CC(C)C[C@H](NC(=O)OC(C)(C)C)c1n[nH]c(=S)n1N	·	–	·
CCN(CC)Cc1c(O)ccc2c(C)c(CC(=O)OC)c(=O)oc12	110	–	+
COc1ccc(-c2cc(C(F)(F)F)n3nc(C(=O)N(C)Cc4ccccc4)cc3n2)cc1OC	·	·	+
CCN1CCN(CCCNC(=O)c2cc3cc4ccc(OC)cc4nc3o2)CC1	·	–	·
O=C(O[C@@H]1OC2COC(=O)c3cc(O)c(O)c(O)c3-c3c(cc(O)c(O)c3O)C(=O)O[C@@H]([C@H]1O)[C@@H]2O)c1cc(O)c(O)c(O)c1	–	54	·
NCCCC[C@@H](C(=O)N1CCNCC1)n1cc([C@@H](N)CO)nn1	–	·	·
CCNc1nc(OC)nc(N2CCC(Cc3ccccc3)CC2)n1	·	–	·
Cc1ccc(-c2nc3ccccc3n2C)o1	–	–	·
Fc1ccc(NC(=S)NC23CN4CN(CN(C4)C2)C3)cc1	·	–	·
CC1CCN(C(=O)CSCC(=O)Nc2nc(-c3cccs3)cs2)CC1	–	–	·
CN(C(=O)c1ccncc1)c1nnc(-c2ccccn2)s1	107.8	–	+
COc1c(C(CC(C)C)OC(C)=O)ccc2c1C(=O)OCc1cc(C)cc(O)c1O2 (centres undefined)	–	·	·
c1csc(-c2csc3ncnc(NCCCN4CCOCC4)c23)c1	–	–	·
SMILES	RmlCD inh mix	YopH PTP inh	RmlCD artifact
O=C(Nc1ccc(NC(=S)NC(=O)c2ccccc2Cl)cc1)c1cccc(Cl)c1	–	–	·
Fc1ccc(-n2nnc(-c3ncc[nH]3)n2)cc1	–	·	·
O=C1CC(=O)N(CCc2ccccc2)C(=O)N1CCc1ccccc1	–	–	·
C[C@@H](Oc1ccccc1)c1nnn(Cc2ccccc2)c1-c1c([C@@H](C)Oc2ccccc2)nnn1Cc1ccccc1	–	·	·
NC(=O)c1ccc(-c2ncc(-c3ccccc3)o2)cc1	73	–	+
CC[C@@H]1[C@H]2CCCC(=O)N3CC[C@@H](C[C@H]1O)[C@@H]23	–	·	·
COc1ccc2cc(CN(Cc3cccs3)Cc3nnnn3Cc3ccccc3)c(=O)[nH]c2c1	–	–	·
Cc1cc(C(F)(F)F)c(C#N)c(=O)[nH]1	32	–	+
Nc1nnnn1/N=C/c1ccc(O)cc1	–	–	·
OCCCn1c(C(CO)Nc2nc(-c3ccc(Cl)cc3)cs2)nc2ccccc21 (centres undefined)	–	·	·
COC(=O)c1cc(=O)c2cccc(OC)c2[nH]1	·	·	–
COCCCn1c(=NC(=O)c2ccncc2)c(C#N)cc2c(=O)n3cccc(C)c3nc21	104	–	+
FC(F)Oc1ccc(NC(=S)NCc2ccccc2)cc1	·	–	·
COc1ccc(Oc2c(C)oc3c(CN4CCOCC4)c(O)ccc3c2=O)cc1	–	–	·
O=C(NCC1CCCO1)c1coc2nc3ccccc3nc12 (centres undefined)	–	–	·
O=C(OCC(=O)N1CCN(C(=O)c2ccco2)CC1)c1cc(-c2ccco2)nc2ccccc12	30	–	+
COc1ccc(OC)c(/C=N/NC(=O)CC2C(=O)NN=C2C)c1 (centres undefined)	54	–	+
COCCNC(=O)c1c(N)n(CCCn2ccnc2)c2nc3ccccc3nc12	124	–	·
CCCCNC(=O)c1c(N)n(CCCOC)c2nc3ccccc3nc12	–	–	·
C[C@H]1CC[C@]2(O[C@@H](CCO)C[C@H](O)[C@H]2O)O1	–	·	·
C/C(=N/NC(=O)c1ccc(Br)o1)c1cccc(NC(=O)c2ccc(C)o2)c1	·	–	·

Bioassay records as filed in PubChem BioAssay.
